Compound activity as filed in PubChem BioAssay.
Calpain2 inh: blocks pig calpain II enzyme activity; purified calpain II, fluorogenic peptide substrate, 30 min; 220,000 compounds, 0.37% hits; inhibition, % at 16 µM;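 active means inhibition above about 50%, limit read from the data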
WT yeast gro inh: growth inhibition of WT yeast, mitochondrial fusion screen | AID 1362 | inhibition, % at 10 µM | mitochondrial fusion phenotypic screen, WT strain | 190,000 compounds, 2.1% hits; in the data active means inhibition above about 58%; tested in S. cerevisiae
Cl transport mod: modulates chloride dependent transport by human KCC2 | Q9H2X9 | KCC2 cells, thallium flux FluoZin-2 fluorescence | B-score of Tl+ flux slope (higher = more flux/activation; lower = inhibition) at 10 µM | 190,000 compounds, 2.2% hits | AID 1456;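 active means thallium flux slope and its plate-corrected score both differing from the plate sample mean at a set confidence after two filtering rounds, in either direction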;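 further: slope of fluorescence scaled to starting intensity during 10 to 20 s after thallium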
ROMK primary: human ROMK K+ channel modulation, primary screen; P48048; Tet-inducible ROMK, thallium flux fluorescence; actives lie on both sides; B-score at 10 µM; 130,000 compounds, 2% hits;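 active means signal ratio slope over the read window, or its plate-corrected B-score, at least 3 SD from the plate mean, either direction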;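 further: B-score of the F/F0 ratio slope over 7 to 12 s after thallium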
Target sequence (P48048 whole entry, looked up): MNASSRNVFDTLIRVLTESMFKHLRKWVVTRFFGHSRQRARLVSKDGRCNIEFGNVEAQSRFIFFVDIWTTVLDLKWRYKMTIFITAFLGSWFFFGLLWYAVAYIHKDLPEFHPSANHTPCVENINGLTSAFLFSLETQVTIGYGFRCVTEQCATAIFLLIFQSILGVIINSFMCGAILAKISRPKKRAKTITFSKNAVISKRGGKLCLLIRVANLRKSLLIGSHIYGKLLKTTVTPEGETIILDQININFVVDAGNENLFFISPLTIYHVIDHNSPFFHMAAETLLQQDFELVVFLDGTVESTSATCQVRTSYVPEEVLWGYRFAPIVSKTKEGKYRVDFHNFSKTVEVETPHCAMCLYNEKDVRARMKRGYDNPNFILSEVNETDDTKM
Lmaj promast: Leishmania major promastigote growth inhibition; inhibition, % at 10 µM; 200,000 compounds, 9% hits; Leishmania major promastigotes, resazurin fluorescence viability; in the data active means inhibition above about 50%;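 further: promastigotes grown with compound for 44 hours at 28 °C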
Numbers without * were called inactive; i = inactive; / = no result shown. Compounds with a hit are over-represented: about 12% of the library has one in this group of screens.

SMILES | Calpain2 inh | WT yeast gro inh | Cl transport mod | ROMK primary | Lmaj promast
COc1ccc(S(=O)(=O)N2CC3C4C=CC(C4)C3C2)cc1 (configuration not stated) | 12 | 14 | 0.68 | 0.34 | -1
O=S(=O)(Cc1ccccc1Cl)N1CCN(Cc2ccc3c(c2)OCO3)CC1 | 16 | -20 | -0.00034 | -0.58 | 96*
O=C(c1ccc(F)cc1)N1CCC(c2ccccc2)C1 (configuration not stated) | -24 | / | -0.46 | / | /
CCCc1ccc(/C=C2\C(=O)c3ccccc3C(O)=C2C(=O)OCC)cc1 | -6 | 59* | / | / | -7
Cc1ccccc1Cn1c(=N)n(CC(O)c2ccco2)c2ccccc21 (configuration not stated) | -22 | 5 | / | / | 78*
O=C(c1cnc(N2CCN(c3ccccn3)CC2)c2ccccc12)N1CCN(c2cccc(Cl)c2)CC1 | -397 | 51 | 0.4 | 0.0071 | 45
CC(C)c1ccccc1NC(=O)c1cnccn1 | 9 | 8 | / | / | -4
COc1ccc(/C=C2\C(=O)NC(=S)N2C(=O)c2ccc(F)cc2)cc1 | -85 | 16 | 3.4* | / | 4
CCCCOc1ccc(/C=C/C(=O)Nc2ccc(C(N)=O)cc2)cc1 | -9 | -9 | 1.6 | 1.5 | 91*
S=c1[nH]nc(-c2ccco2)n1/N=C/c1ccc(Cl)cc1Cl | -24 | 41 | 16* | / | -6
CCOC(=O)c1[nH]c(CO)c(C(=O)OCC)c1C | -12 | / | 0.68 | / | /
COc1ccc(N(C)S(=O)(=O)c2ccc(C)cc2)c([N+](=O)[O-])c1 | -19 | -9 | 0.55 | -0.84 | 7
COc1cccc(OC)c1-c1nn2c(-c3ccccc3Cl)nnc2s1 | -29 | 5 | -1.4 | 0.17 | 18
O=C(CNC(=O)c1ccc(S(=O)(=O)N2CCCC2)cc1)N/N=C/c1ccc(Cl)cc1Cl | 24 | 6 | 0.91 | 0.19 | 69*
O=C(CN(Cc1ccccc1Cl)C(=O)Cn1nnc(-c2cccs2)n1)NCC1CCCO1 (configuration not stated) | -3 | 7 | -0.49 | -0.49 | 19
NC(=S)N/N=C/c1ccc(-c2ccccc2)o1 | -4 | -45 | 1.7 | -0.41 | 10
Cc1cc(C(=O)N2CCN(CCc3ccccc3)CC2)no1 | 26 | -2 | -0.0073 | / | -9
Cc1[nH]n(-c2ncc(-c3ccccc3)s2)c(=O)c1C(c1ccc(Br)cc1)C(C#N)C#N (configuration not stated) | -73 | -4 | -2.5 | / | 81*
S=C(NCc1ccccc1)NCc1ccc(CNC(=S)NCc2ccccc2)cc1 | -8 | 2 | -0.4 | -0.46 | 10
CC(=O)c1cc(CN2CCN(CCC(C)C)C(CCO)C2)cs1 (configuration not stated) | -5 | / | 0.44 | / | /
On1c(-c2ccccc2)nc2ccc(Cl)cc21 | -70 | 4 | 0.3 | / | -6
CN(C)CCCOc1ccc(C(C)(C)c2ccccc2)cc1 | -8 | 37 | / | -1.6 | 100*
O=[N+]([O-])c1nn(-c2ccc3c(c2)OCCO3)n(O)c1=NCCC1=CCCCC1 | 5 | 1 | -1.1 | 0.77 | 63*
Cc1ccc(C(=O)NCCCn2ccnc2)cc1[N+](=O)[O-] | 3 | -10 | 1.3 | 0.33 | 11
CC(NC(=O)CCl)c1ccccc1Br (configuration not stated) | 23 | / | -0.33 | / | /
SMILES | Calpain2 inh | WT yeast gro inh | Cl transport mod | ROMK primary | Lmaj promast
NC(N)=NS(=O)(=O)c1ccc(NC(=S)NC(=O)c2ccc(Br)cc2)cc1 | 15 | -6 | -1.2 | 0.98 | -2
O=C1C(Cl)=C(NCC2CCCO2)C(=O)N1C1CCCCC1 (configuration not stated) | -45 | 7 | -2.4 | -0.028 | -2
CC(=O)Nc1ccc(S(=O)(=O)NCc2csc(-c3cccnc3)n2)cc1 | 12 | 5 | 3.2* | 0.16 | -2
Cc1ccc(CN2CCCC(CO)(Cc3ccccc3C)C2)s1 (configuration not stated) | 9 | 15 | 0.59 | -2.1 | 66*
O=C1/C(=C/c2cccnc2)Oc2cc(OS(=O)(=O)c3ccc(Cl)cc3)ccc21 | -156 | 7 | / | -0.064 | 14
CC(C)(C)C(=O)/C=C(N)/C=C/c1ccccc1 | -7 | -5 | -3.1 | / | -4
c1ccc2cc(CSCc3nc4ccccc4[nH]3)ccc2c1 | 27 | 74* | -0.11 | -0.69 | 19
CC1=[N+](C)c2ccc3ccccc3c2C1(C)C | 6 | 79* | -0.086 | 0.16 | 93*
COc1cccc(-c2cc(C(=O)NCCCn3ccnc3)no2)c1 | -8 | 1 | / | -1.1 | 96*
OCCNCCNCc1ccc(-c2ccccc2)cc1 | -27 | 3 | -0.68 | / | 100*
C#CCn1cc(/C=N/Nc2nc3ccccc3[nH]2)c2ccccc21 | -14 | 30 | -0.3 | / | 101*
CC1=CC2=NC(=O)/C(=C\c3cccn3CCOc3cccc(C)c3)C(=N)N2O1 | 22 | 38 | -1.5 | -0.33 | 13
CCOc1nc(NCCO)nc(Nc2ccccc2F)n1 | -21 | 0 | -0.93 | 0.86 | -3
CCOC(=O)C(NC(=O)c1ccc(F)cc1)(Nc1sc2c(c1C(N)=O)CCC2)C(F)(F)F (configuration not stated) | 7 | -3 | -1.4 | 0.68 | 74*
COc1ccc(OCCSc2nc(-c3ccccc3)cc(=O)[nH]2)cc1 | -41 | -30 | -0.21 | / | -9
CCc1c(C)nc2ccc(Br)cc2c1SCCC#N | 2 | 12 | -0.46 | -1.7 | 9
CSc1ccc(CNc2ccc(Cl)cc2)cc1 | 37 | -3 | 0.49 | / | 100*
C=CCc1ccc(OCC(O)CO)c(OC)c1 (configuration not stated) | -19 | 13 | 0.34 | 0.03 | 0
O=C(Nc1ccc(F)cc1)/C(Cl)=C/c1ccccc1 | -4 | 7 | 0.023 | -0.22 | -5
CCOc1cc(CNC2CCCC2)c(Cl)cc1OCC(=O)Nc1ccccc1 | 24 | 20 | -0.47 | -0.43 | 89*
COc1cc(OC)cc(N(C(=O)C2COc3ccccc3O2)C(C(=O)NC2CCCCC2)c2ccc(O)cc2)c1 (configuration not stated) | -64 | 7 | 0.55 | / | 64*
CC(C)(C)c1cc(OS(C)(=O)=O)ccc1O | -5 | -6 | / | / | -3
Cn1c(=O)[nH]c(=O)c2c1nc(SCCN1CCCCC1)n2CCCc1ccccc1 | 34 | 18 | 0.54 | / | 98*
Cc1nn(-c2ccccc2)c(C)c1/C=N/NC(=O)c1cc(C23CC4CC(CC(C4)C2)C3)[nH]n1 | -126 | 22 | / | / | 91*
CCOC(=O)C(NC(C)=O)C(=O)Nc1ccc(C(C)C)cc1 (configuration not stated) | 4 | -6 | -0.015 | -0.65 | -3
CN1CCN(CC/C=C2/c3ccccc3Sc3ccc(S(=O)(=O)N(C)C)cc32)CC1 | -22 | 19 | 0.55 | / | /
CCCOc1ccc(OCCN2CCCC(C)C2)cc1 (configuration not stated) | 50* | 11 | 0.0013 | -0.91 | 96*
Cc1ccc(S(=O)(=O)Nc2nc3ccccc3nc2Nc2cccc(S(=O)(=O)N3CCCC3)c2)cc1 | -14 | 2 | 0.21 | -2.2 | 17
